Screening data from PubChem.
SENP7 inh – inhibitors of human SENP7 protease; Q9BQF6; recombinant SENP7, Z-RLRGG-aminoluciferin luminescence, 40 min; inhibition, % at 5 µM; hit rate 1.5% among 330,000; AID 434973;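 active = inhibition above about 50% at the single test dose, limit read from the data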
AHR activator – human AHR activation | AHR-responsive luciferase reporter cells, luminescence | hit rate 2.5% among 320,000 | activation, % at 5 µM; in the data active = activation above about 47%
SENP8 block-1 – inhibitors of human SENP8 protease. recombinant SENP8, Nedd8 substrate fluorescence. hit rate 0.64% among 360,000. inhibition, % at 20 µM. AID 602440. Q96LD8; in the data active = inhibition mostly above about 40%, no sharp cut-off; inactive = mostly below about 27%
SENP8 block-2 – inhibitors of human SENP8 protease; Q96LD8; purified SENP8, Z-RLRGG-aminoluciferin cleavage, luminescence; inhibition, % at 10 µM; hit rate 1.2% among 330,000; AID 2540; in the data active = inhibition above about 50%
SENP6 inh – blocks the human protease SENP6; Recombinant SENP6 catalytic domain, aminoluciferin luminescence; inhibition, % at 10 µM; hit rate 1.8% among 330,000; AID 2599;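 active = inhibition above about 50% at the single tested dose, limit read from the data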
EBI2 antag – antagonists of human EBI2 receptor; EBI2 beta-arrestin recruitment, luminescence, 7a,25-OHC stimulated; inhibition, % at 5 µM; AID 651636; hit rate 0.81% among 360,000; in the data active = inhibition above about 38%;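 note: enzyme fragment complementation signal reports receptor beta-arrestin coupling in cells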
Target sequence (P32249 whole entry, looked up, the tested form may be a part): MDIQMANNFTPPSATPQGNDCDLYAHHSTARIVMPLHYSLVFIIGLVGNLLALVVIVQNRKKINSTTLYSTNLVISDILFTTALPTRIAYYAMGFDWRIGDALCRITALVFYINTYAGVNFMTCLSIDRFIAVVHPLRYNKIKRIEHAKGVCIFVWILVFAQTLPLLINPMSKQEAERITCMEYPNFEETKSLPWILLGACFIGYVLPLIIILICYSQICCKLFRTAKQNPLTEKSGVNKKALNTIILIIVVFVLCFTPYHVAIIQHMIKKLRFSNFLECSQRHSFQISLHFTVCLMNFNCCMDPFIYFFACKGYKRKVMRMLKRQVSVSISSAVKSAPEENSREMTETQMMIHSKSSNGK
SENP8 confirm – human SENP8 inhibition, confirmed; shares compounds with SENP7 inh; Recombinant SENP8, Z-RLRGG-aminoluciferin luminescence, 60 min; inhibition, % at 12.5 µM; hit rate 40% among 6,200;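 active = mean inhibition across replicates above about 50%, limit read from the data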
SENP6 confirm – human SENP6 inhibition, confirmed. shares compounds with SENP7 inh. recombinant SENP6, Z-RLRGG-aminoluciferin luminescence. inhibition, % at 12.5 µM. hit rate 58% among 6,200. AID 488915
SENP7 confirm – human SENP7 inhibition, confirmed | hit rate 69% among 6,200 | recombinant SENP7, Z-RLRGG-aminoluciferin luminescence, 40 min | shares compounds with SENP7 inh | inhibition, % at 12.5 µM
Casp3 SENP sel – caspase-3 inhibition (SENP selectivity assay). inhibition, % at 12.5 µM. purified caspase-3, Z-DEVD-aminoluciferin luminescence, 60 min. AID 488918. hit rate 60% among 6,200. shares compounds with SENP7 inh;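 active = mean inhibition above about 50%, limit read from the data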
Target sequence (P42574 28-227 limits assumed): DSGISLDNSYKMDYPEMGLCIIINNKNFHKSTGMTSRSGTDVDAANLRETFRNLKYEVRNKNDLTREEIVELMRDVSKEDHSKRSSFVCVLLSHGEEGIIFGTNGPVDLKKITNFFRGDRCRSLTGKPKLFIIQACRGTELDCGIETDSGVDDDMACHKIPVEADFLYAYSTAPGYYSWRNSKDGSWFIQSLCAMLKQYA
SENP luc ctr – luminescence interference (SENP counter-screen) | shares compounds with SENP7 inh | Pre-incubated SENP8/Z-RLRGG-aminoluciferin, luciferase luminescence interference | inhibition, % at 12.5 µM | hit rate 39% among 6,200;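 active = mean inhibition above about 50% when retested at one dose, limit read from the data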
A number is an active result; i = inactive; nt = not tested or not shown. This is a sample that favours compounds with a hit; in the whole collection about 5% have one here.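 Rule for the calls, unless noted: active = mean inhibition above about 50% in the one-dose retest (limit read from the data); inactive = the rest.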

SMILES | SENP7 inh | AHR activator | SENP8 block-1 | SENP8 block-2 | SENP6 inh | EBI2 antag | SENP8 confirm | SENP6 confirm | SENP7 confirm | Casp3 SENP sel | SENP luc ctr
CN(CC(=O)Nc1cccc(Cl)c1)S(=O)(=O)c1ccc2[nH]c(=O)oc2c1 | i | i | i | i | i | i | nt | nt | nt | nt | nt
COc1ccccc1NC(=O)CCCCCN1C(=O)c2cccc([N+](=O)[O-])c2C1=O | i | i | i | i | i | i | nt | nt | nt | nt | nt
Cc1cc(Cl)ccc1OCC(=O)NN1C(=O)C2C3C=CC(C3)C2C1=O (configuration not stated) | i | i | i | i | i | i | nt | nt | nt | nt | nt
CC1Oc2ccccc2C(=O)N(CC(=O)c2ccc3c(c2)OCCO3)C1=O (configuration not stated) | i | i | i | i | i | i | nt | nt | nt | nt | nt
Cc1nc2[nH]c(=S)[nH]c(=O)c2nc1C | nt | nt | i | nt | nt | i | nt | nt | nt | nt | nt
CC1=CS(=O)(=O)CC1SC(=S)N(C)C1CCS(=O)(=O)C1 (configuration not stated) | i | i | i | i | i | i | nt | nt | nt | nt | nt
CC(C)(C)OC(=O)C[C@@H]1C/C=C\C[C@@H](CC(=O)NCCO)C(=O)NC[C@@H](c2ccccc2)OC1=O | i | i | i | i | i | i | nt | nt | nt | nt | nt
O=C(Nc1ccc2oc(-c3ccccc3Cl)nc2c1)c1ncn[nH]1 | i | i | i | i | 52 | i | i | i | i | i | i
CCCNC(=O)[C@H]1N2C(=O)c3c(ccc(OC)c3OC)C2SC1(C)C (some centres not stated) | i | i | i | i | i | i | nt | nt | nt | nt | nt
O=C1c2cc([N+](=O)[O-])ccc2-c2cc(Br)c(N=C(NO)C(F)(F)F)cc21 | nt | nt | i | nt | nt | i | nt | nt | nt | nt | nt
O=C(CSc1ncnc2c1cnn2-c1cccc(Cl)c1)NCC1CCCO1 (configuration not stated) | i | i | i | 87 | 89 | i | i | i | i | i | i
Cc1ccc(/C=N/OC(=O)c2nn(C)cc2Cl)cc1 | 66.2 | i | i | 50.1 | 66.5 | i | i | i | 61.8 | i | i
COc1ccc(CNC(=O)c2c(C)oc3c2C(=O)c2ccccc2C3=O)cc1 | i | i | 64 | i | 66 | i | i | 61 | i | 70 | i
CC(C)C(NC(=O)CCNC(=O)c1ccc([N+](=O)[O-])cc1)c1nc2ccccc2[nH]1 (configuration not stated) | i | i | i | i | i | i | nt | nt | nt | nt | nt
CC(C)C(=O)Nc1cccc(-c2cn3ccsc3n2)c1 | i | i | i | i | i | i | nt | nt | nt | nt | nt
C/C(=N\Nc1nncc2ccccc12)c1cccc(OC(F)F)c1 | 100 | i | i | 89 | 97 | i | 68 | 75 | 82 | 75 | i
COCc1nnc(NC(=O)c2sc3ccccc3c2Cl)s1 | i | i | i | i | 55 | i | i | i | 76 | 61 | 66
C=CCn1c(NCc2c[nH]c3ccccc23)nc2ccccc21 | i | i | i | i | i | i | nt | nt | nt | nt | nt
COCOCCn1cc(CN2CCS(=O)(=O)N(Cc3ccc(-c4ccc(OC)nc4)cc3)C(C(C)C)C2=O)nn1 (configuration not stated) | nt | nt | i | nt | nt | i | nt | nt | nt | nt | nt
C[C@@H]1CN([C@H](C)CO)C(=O)c2cc(NC(=O)Nc3ccc(F)cc3)ccc2O[C@@H](C)CCCCO[C@H]1CN(C)S(=O)(=O)c1cccs1 | nt | nt | i | nt | nt | i | nt | nt | nt | nt | nt
COc1ccc(C(=O)Nc2nnc(C(F)(F)F)s2)cc1 | i | 59 | i | i | 61 | i | i | i | 64 | 64 | i
Cc1ccc(NC(=O)c2cc3ccccc3oc2=N)cc1 | 90 | i | i | i | 58 | i | i | i | i | i | i
FC(F)(F)c1cc(Cl)c2nc(-c3ccccc3)cn2c1 | 87 | 74 | i | 76 | 83 | i | i | 81 | 94 | 69 | i
Nc1cnc(Br)cc1Br | i | i | i | i | i | i | nt | nt | nt | nt | nt
CN(C)c1ccc(N=Nc2nc3ccccc3n2C)cc1 | 100 | i | 50 | 97 | 100 | i | 95 | 101 | 103 | 89 | i
SMILES | SENP7 inh | AHR activator | SENP8 block-1 | SENP8 block-2 | SENP6 inh | EBI2 antag | SENP8 confirm | SENP6 confirm | SENP7 confirm | Casp3 SENP sel | SENP luc ctr
Cc1ccc(-c2nc(N/N=C/c3ccncc3)c3ccccc3n2)cc1 | 89 | 64 | i | 89 | 88 | i | i | i | i | i | i
CCC(=O)Nc1ccc2oc(-c3ccccc3Br)nc2c1 | i | i | i | i | i | i | nt | nt | nt | nt | nt
NC(c1csc(Nc2ccccn2)n1)c1ccccc1Cl (configuration not stated) | nt | nt | i | nt | nt | i | nt | nt | nt | nt | nt
COc1ccc(C(=O)/C=C(\C)Nc2ccc(NC(C)=O)cc2)cc1 | i | i | i | i | i | i | nt | nt | nt | nt | nt
O=C1/C(=C/c2ccc([N+](=O)[O-])cc2)Oc2cc(O)ccc21 | 62.5 | nt | i | 56.8 | 69.6 | i | i | i | 51.0 | i | 53.4
c1ccc(-c2nc(-c3cccnc3)cs2)cc1 | nt | nt | i | nt | nt | i | nt | nt | nt | nt | nt
O=c1cc(-c2ccccc2)oc2ccc(O)cc12 | 56 | i | i | i | 66 | i | 54 | 51 | 82 | 66 | 71
CN(Cc1ccco1)C(=O)CSc1nn2c(=O)c(C(C)(C)C)nnc2s1 | i | i | i | i | i | i | nt | nt | nt | nt | nt
CCC(=O)N1CCCC(C(=O)NCc2ccc(C(C)C)cc2)CC1 (configuration not stated) | nt | nt | i | nt | nt | i | nt | nt | nt | nt | nt
CCOc1cccc(/C=N/NC(=S)Nc2ccccc2[N+](=O)[O-])c1O | 79 | i | i | i | i | i | i | 55 | i | i | i
CC(=O)OCn1ncc(N2CCOCC2)c(Br)c1=O | i | i | i | i | i | i | nt | nt | nt | nt | nt
CCOC(=O)C1(C)CCN1C(=O)c1ccc(C(F)(F)F)cc1 (configuration not stated) | nt | nt | i | nt | nt | i | nt | nt | nt | nt | nt
Cc1ccc(C(=O)Nc2nc3ccccc3s2)s1 | 85 | 79 | i | 73 | 91 | i | 57 | 83 | 97 | 76 | i
Nc1cccc(-c2cn3cc(C(F)(F)F)cc(Cl)c3n2)c1 | 86 | 63 | i | 70 | 82 | i | 84 | 84 | 97 | 86 | 86
Cc1ccc(-c2csc(NC(=O)c3ccc(Br)cc3)c2C(=O)O)cc1 | i | i | i | 86 | 71 | i | i | 87 | 74 | 76 | i
Cc1cc(C)nc(SCC(=O)N/N=C/c2ccc3c(c2)OCO3)n1 | i | nt | i | 52 | 62 | i | i | i | i | i | i
CCNC(=O)C1(C)CCN(Cc2cccc(C(F)(F)F)c2)C1 (configuration not stated) | nt | nt | i | nt | nt | i | nt | nt | nt | nt | nt
N=c1oc2ccccc2cc1C(=O)Nc1ccc(F)cc1 | nt | nt | i | nt | nt | i | nt | nt | nt | nt | nt
COc1ccc(-c2cc(=O)c3cc(O)ccc3o2)cc1 | 78 | i | i | 53 | 69 | i | i | i | 87 | 73 | i
Cc1ccc(C2=NN(S(C)(=O)=O)C(c3ccc4c(c3)OCO4)C2)cc1 (configuration not stated) | 59 | i | i | i | 68 | i | i | 63 | 90 | 71 | i
